PubChem BioAssay (NCATS)
Results filed as inconclusive are left out. Where a call stands in place of a potency, no number is given. Values without a mark were called inactive. Activity calls are given as the source filed them. The call rests on the fitted dose curve; in most records, active means well fitted curve in the direction sought with a large enough effect; inconclusive means small, poorly fitted or top-dose-only effect, or another doubt; inactive means no such curve, though single readings can be large; an effect the other way counts as inactive or inconclusive.

How the values were obtained:
[1] = qHTS for Inhibitors of the Aldehyde Dehydrogenase Family (ALDH1A2, ALDH1A3, ALDH2, ALDH3A1) (AID 2061307); further: nearly all actives have a fitted effect of over 50% in size; on potency: test system not described further here; potency means the concentration at half of the fitted maximal effect
[2] = biological target: Aldehyde dehydrogenase, mitochondrial (Homo sapiens) (UniProt P05091); assay: qHTS for Inhibitors of the Aldehyde Dehydrogenase Family (ALDH2) Primary screen (AID 2061308); further: nearly all actives have a fitted effect of over 55% in size; further: potency means the concentration at half of the fitted maximal effect
[3] = biological target: Retinaldehyde dehydrogenase 3 (Homo sapiens) (UniProt P47895); assay: qHTS for Inhibitors of the Aldehyde Dehydrogenase Family (ALDH1A3) Confirmatory screens (AID 2061311); further: potency means the concentration at half of the fitted maximal effect; nearly all actives have a fitted effect of over 60% in size
[4] = biological target: Aldehyde dehydrogenase 1A1 (Homo sapiens) (UniProt P00352); assay: qHTS for Inhibitors of the Aldehyde Dehydrogenase Family (ALDH1A1) Confirmatory screens (AID 2061316); further: nearly all actives have a fitted effect of over 65% in size; further: potency means the concentration at half of the fitted maximal effect
[5] = biological target: Retinal dehydrogenase 2 (Homo sapiens) (UniProt O94788); assay: qHTS for Inhibitors of the Aldehyde Dehydrogenase Family (ALDH1A2) Confirmation screens (AID 2061314); further: nearly all actives have a fitted effect of over 65% in size; further: potency means the concentration at half of the fitted maximal effect
[6] = biological target: Retinaldehyde dehydrogenase 3 (Homo sapiens) (UniProt P47895); assay: qHTS for Inhibitors of the Aldehyde Dehydrogenase Family (ALDH1A3) Primary screen (AID 2061315); further: potency means the concentration at half of the fitted maximal effect
[7] = BET inhibitor-based combinations targeting novel dependencies in MECOM-rearranged (r) AML: SET-2 cell line (AID 2202231); settings: SET-2 AML cells viability, CellTiter-Glo luminescence, 48 h; viability: hits give low values, series mostly up to about 46 µM; further: nearly all actives have a fitted effect of over 35% in size
Outline: (§1)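 A 48 hr incubation preceded viability reading by CellTiter-Glo, with 15 min room-temperature development. Dose series had 11 points; normalization used DMSO and empty wells; AUC was computed and mean-centered per line as Z-AUC.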

[8] = BET inhibitor-based combinations targeting novel dependencies in MECOM-rearranged (r) AML: MV-4-11 cell line (AID 2202233); further: potency means the concentration at half of the fitted maximal effect; nearly all actives have a fitted effect of over 45% in size
Outline: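 Each compound is tested in an 11-point concentration series against 500 seeded cells/well for 48 hr. The luminescent viability signal is normalized to DMSO and blank wells, then reduced to AUC and a cell-line-centred Z-AUC.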

[9] = BET inhibitor-based combinations targeting novel dependencies in MECOM-rearranged (r) AML: AML-191 cell line (AID 2202236; further: nearly all actives have a fitted effect of over 35% in size)
Outline: as §1

[10] = BET inhibitor-based combinations targeting novel dependencies in MECOM-rearranged (r) AML: AML-194 cell line (AID 2202237; further: nearly all actives have a fitted effect of over 40% in size)
Outline: as §1

N#Cc1cccnc1SC1=NS(=O)(=O)c2ccccc21
Potency [1]: 0.891 µM (active)
Potency [2]: 3.16 µM (active)
Potency [3]: 1.27 µM (active)
Potency [4]: 0.0712 µM (active)

O=S(=O)(c1ccccc1)N1CCN(c2nc(-c3ccc(Br)cc3)cs2)CC1
Potency [1]: 7.98 µM (active)
Potency [2]: inactive
Potency [5]: inactive
Potency [6]: inactive
Potency [4]: 10.1 µM (active)

O=C(Nc1nc(-c2ccccc2)cs1)c1ccncc1NS(=O)(=O)c1ccc(Cl)cc1
Potency [1]: 25.2 µM (active)
Potency [2]: inactive
Potency [5]: 10.1 µM (active)
Potency [6]: inactive

COc1ccc(C2Nc3ccccc3C(=O)N2CCc2ccc(Cl)cc2Cl)cc1COc1ccc(NC(C)=O)cc1 (stereo not drawn)
Potency [1]: 3.57 µM (active)
Potency [2]: inactive
Potency [6]: inactive

CN(CC(=O)O)c1ncnc2ccc(-c3ccc4c(c3)OCO4)cc12
Potency [1]: inactive
Potency [2]: inactive
Potency [6]: inactive

Cc1nc(-c2ccccc2)oc1-c1ccc2ncnc(NCc3ncc[nH]3)c2c1
Potency [1]: inactive
Potency [2]: inactive
Potency [6]: inactive

N#Cc1nc(Nc2ccccc2)nc(NC2CCCCC2)n1
Potency [1]: 0.708 µM (active)
Potency [2]: inactive
Potency [5]: inactive
Potency [6]: inactive

Cc1cc(-c2nnc3n2CCCCC3)c(C)n1-c1ccc(Cl)c(Cl)c1
Potency [1]: inactive
Potency [2]: inactive
Potency [5]: 20.1 µM (active)
Potency [6]: inactive
Potency [4]: 14.2 µM (active)

O=C(CN1C(=O)N/C(=C\c2cn(-c3cccc(C(=O)O)c3)cn2)C1=O)Nc1ccccc1Cl
Potency [1]: inactive
Potency [2]: inactive
Potency [5]: inactive
Potency [6]: inactive
Potency [4]: inactive

CCOc1ccc(CCNC(=O)c2cc3c(s2)CCC3)cc1OCC
Potency [1]: inactive
Potency [2]: inactive
Potency [5]: 14.2 µM (active)
Potency [6]: inactive

CSc1ccc(-c2cnc(N3CCC(C(N)=O)CC3)s2)cc1
Potency [1]: 3.18 µM (active)
Potency [2]: inactive
Potency [6]: inactive

O=C(Nc1nc(-c2ccccc2)cs1)c1ccncc1NS(=O)(=O)c1ccc2ccccc2c1
Potency [1]: 2.51 µM (active)
Potency [2]: inactive
Potency [5]: 7.12 µM (active)
Potency [6]: inactive
Potency [4]: 8.96 µM (active)

COc1ccc(C2=Nn3c(nnc3-c3cc(OC)ccc3OC)SC2)cc1
Potency [1]: 20 µM (active)
Potency [2]: inactive
Potency [5]: inactive
Potency [6]: inactive
Potency [4]: 14.2 µM (active)

COc1ccc(C2Nc3ccccc3C(=O)N2Cc2ccccc2Cl)cc1COc1ccc(NC(C)=O)cc1 (stereo not drawn)
Potency [1]: 8.96 µM (active)
Potency [2]: inactive
Potency [6]: inactive

O=C([C@H](Cc1ccc(O[S+](=O)([O-])c2cccnc2)cc1)N[S+](=O)([O-])c1ccccn1)N1CCN(c2ccccc2)CC1
Potency [1]: 15.8 µM (active)
Potency [2]: inactive
Potency [5]: 7.98 µM (active)
Potency [6]: inactive
Potency [4]: 5.04 µM (active)

Cc1cnc(-c2ccccc2C2COC2)nc1NCc1ccc(-n2ccnn2)cc1
Potency [1]: inactive
Potency [2]: inactive
Potency [6]: inactive

O=C(Nc1cncc(Cc2ccccc2)c1)c1ccc(-c2cccc([N+](=O)[O-])c2)o1
Potency [1]: 1.27 µM (active)
Potency [2]: inactive
Potency [5]: 12.7 µM (active)
Potency [6]: inactive
Potency [4]: 3.18 µM (active)

COc1ccc(C2Nc3ccccc3C(=O)N2Cc2ccc(CNC(=O)CO)cc2)cc1COc1ccc(NC(C)=O)cc1 (stereo not drawn)
Potency [1]: 4.49 µM (active)
Potency [2]: inactive
Potency [5]: 12.7 µM (active)
Potency [6]: inactive

CN1CCN(c2ccc(Nc3nn4c(=O)c5ccccc5nc4s3)cc2)CC1
Potency [1]: inactive
Potency [2]: inactive
Potency [5]: 14.2 µM (active)
Potency [6]: inactive
Potency [4]: 12.7 µM (active)

Cc1ccnc(CC(=S)N2CCN(c3cccc(C(F)(F)F)c3)CC2)c1
Potency [1]: 10 µM (active)
Potency [2]: inactive
Potency [5]: 12.7 µM (active)
Potency [6]: inactive
Potency [4]: 10.1 µM (active)

CC(C)Oc1cccc(-c2cnc(N3CCC(C(N)=O)CC3)s2)c1
Potency [1]: inactive
Potency [2]: inactive
Potency [6]: inactive

O=C(O)c1ccc(-n2cccc2/C=C2\SC(=O)N(Cc3ccc(F)cc3)C2=O)cc1
Potency [1]: 7.98 µM (active)
Potency [2]: inactive
Potency [6]: inactive

N#Cc1nc(Nc2cccc(Cl)c2)nc(NC2CCCC2)n1
Potency [1]: 0.708 µM (active)
Potency [2]: inactive
Potency [6]: inactive

Cc1cc(C)nc(NC(=S)N2CC3CN(c4ncc(C(F)(F)F)cc4Cl)CC3C2)c1 (stereo not drawn)
Potency [1]: inactive
Potency [2]: 2.51 µM (active)
Potency [5]: inactive
Potency [4]: 12.7 µM (active)

Cc1cc(-c2nnc3n2CCCC3)c(C)n1-c1ccccc1
Potency [1]: inactive
Potency [2]: inactive
Potency [5]: inactive
Potency [6]: inactive
Potency [4]: 11.3 µM (active)

N#Cc1nc(Nc2ccc3ccccc3c2)nc(NC2CCCC2)n1
Potency [1]: inactive
Potency [2]: inactive
Potency [5]: 22.5 µM (active)
Potency [6]: inactive

COc1ccc(C2Nc3ccccc3C(=O)N2CCc2ccccc2)cc1COc1ccc(NC(C)=O)cc1 (stereo not drawn)
Potency [1]: 5.65 µM (active)
Potency [2]: inactive
Potency [6]: inactive

COc1ccc(-c2nc3ccccc3c(=O)n2Cc2ccco2)cc1COc1ccc(NC(C)=O)cc1
Potency [1]: 20.1 µM (active)
Potency [2]: inactive
Potency [5]: 12.7 µM (active)
Potency [6]: inactive

FC(F)(F)c1ccc(-c2ccc(CNc3nc(-c4ccccc4C(F)(F)F)nc4ccccc34)cc2)cn1
Potency [1]: 8.91 µM (active)
Potency [2]: inactive
Potency [5]: 25.2 µM (active)
Potency [6]: inactive
Potency [4]: 7.98 µM (active)

FC(F)Oc1ccc(C2=Nn3c(nnc3-c3ccccc3C(F)(F)F)SC2)cc1OCC1CC1
Potency [1]: 2.83 µM (active)
Potency [2]: inactive
Potency [5]: 17.9 µM (active)
Potency [6]: inactive
Potency [4]: inactive

COc1cc2ncnc(N(C)Cc3csc(C)n3)c2cc1-c1ccc2c(c1)OCO2
Potency [1]: inactive
Potency [2]: inactive
Potency [5]: inactive
Potency [6]: inactive

COc1ccc(C2Nc3ccccc3C(=O)N2Cc2ccco2)cc1COc1ccc(NC(C)=O)cc1 (stereo not drawn)
Potency [1]: inactive
Potency [2]: inactive
Potency [6]: inactive

CCOC(=O)c1ccc(-n2cccc2/C=C2\NC(=O)NC2=O)cc1
Potency [1]: inactive
Potency [2]: inactive
Potency [6]: inactive

O=C([C@H](Cc1ccc(O[S+](=O)([O-])c2cccnc2)cc1)N[S+](=O)([O-])c1cccc2cnccc12)N1CCN(c2ccccc2)CC1
Potency [1]: inactive
Potency [2]: inactive
Potency [6]: inactive

O=C(NCCCCc1ccccc1)C1CCN(c2nc(-c3ccc(Br)cc3)cs2)CC1
Potency [1]: 3.57 µM (active)
Potency [2]: inactive
Potency [5]: inactive
Potency [6]: inactive
Potency [4]: 8.96 µM (active)

N#Cc1c(-c2ccc(Br)cc2)no[n+]1[O-]
Potency [1]: 7.98 µM (active)
Potency [2]: 7.94 µM (active)
Potency [5]: 7.12 µM (active)
Potency [6]: inactive

COc1ccc(C2Nc3ccccc3C(=O)N2Cc2ccccc2)cc1COc1ccc(NC(C)=O)cc1 (stereo not drawn)
Potency [1]: 3.18 µM (active)
Potency [2]: inactive
Potency [6]: inactive

O=C(O)C1CCN(c2ncc(-c3ccc4c(c3)OCCCO4)s2)CC1
Potency [1]: 1.52 µM (active)
Potency [2]: inactive
Potency [6]: 0.447 µM (active)

O=[S+]([O-])(Nc1ccc(-c2nc3ccccc3[nH]2)cc1)c1ccc2c(c1)OCO2
Potency [1]: inactive
Potency [2]: inactive
Potency [5]: 15.9 µM (active)
Potency [6]: inactive
Potency [4]: inactive

COc1ccc(C2=Nn3c(nnc3-c3ccc(OC)cc3)SC2)cc1
Potency [1]: 7.98 µM (active)
Potency [2]: inactive
Potency [5]: inactive
Potency [6]: inactive
Potency [4]: inactive

COc1ccc(C2=Nn3c(nnc3-c3cccc(OC)c3OC)SC2)c(OC)c1
Potency [1]: 2 µM (active)
Potency [2]: inactive
Potency [5]: inactive
Potency [6]: inactive
Potency [4]: inactive

O=C(O)c1ccc(O)c2ncc(-c3ccc(C(=O)N4CCNCC4)cc3)cc12
Potency [1]: inactive
Potency [2]: inactive
Potency [6]: inactive
Potency [4]: inactive

CCCCN(C)C(=O)Cn1nc(-c2ccc(Cl)cc2)ccc1=O
Potency [1]: inactive
Potency [2]: inactive
Potency [6]: inactive

COc1cc(/C=C2\C(=O)Nc3ccccc32)ccc1O
Potency [1]: inactive
Potency [2]: inactive
Potency [6]: inactive

NC(=O)C1CCN(c2nc(-c3ccccc3N)cs2)CC1
Potency [1]: 7.12 µM (active)
Potency [2]: inactive
Potency [6]: inactive
Potency [4]: 12.7 µM (active)

O=C(Nc1nc(-c2ccccc2)cs1)c1ccncc1NS(=O)(=O)c1ccccc1Cl
Potency [1]: 22.5 µM (active)
Potency [2]: inactive
Potency [6]: inactive

COc1ccc(C2Nc3ccccc3C(=O)N2Cc2ccccn2)cc1COc1ccc(NC(C)=O)cc1 (stereo not drawn)
Potency [1]: 6.31 µM (active)
Potency [2]: inactive
Potency [6]: inactive

O=C(O)c1ccc(-n2cccc2/C=C2\SC(=O)N(Cc3ccc(Br)cc3)C2=O)cc1
Potency [1]: 5.04 µM (active)
Potency [2]: inactive
Potency [6]: inactive
Potency [4]: inactive

COc1ccc(C2Nc3ccccc3C(=O)N2Cc2ccccc2OC)cc1COc1ccc(NC(C)=O)cc1 (stereo not drawn)
Potency [1]: 2.25 µM (active)
Potency [2]: inactive
Potency [6]: inactive
Potency [4]: 22.5 µM (active)

Cc1[nH]c2ccccc2c1C1=C(NCCc2ccc(F)cc2)C(=O)N(C)C1=O
Potency [1]: 0.896 µM (active)
Potency [2]: inactive
Potency [6]: inactive

COc1ccc(NC(=O)CN(C)C(=O)c2cc3c(s2)CCC3)cc1
Potency [1]: inactive
Potency [2]: inactive
Potency [6]: inactive

CC(C)(C)OC(=O)NCCOCCOCCOCCn1ncc2c1CCCC2NC(=O)c1ccccn1 (stereo not drawn)
Potency [1]: inactive
Potency [2]: inactive
Potency [6]: inactive

CC(=O)N1CCc2cc(-c3nc(NC(=O)Cc4ccc5c(c4)OCO5)sc3C)ccc21
Potency [1]: 2.01 µM (active)
Potency [2]: inactive
Potency [6]: inactive
Potency [4]: 10.1 µM (active)

Cc1ccc(-n2c(C)cc(-c3nnc4n3CCCCC4)c2C)cc1
Potency [1]: inactive
Potency [2]: inactive
Potency [6]: inactive
Potency [4]: 20.1 µM (active)
viability [7]: 104%
Potency [8]: 23.5 µM (active)
Potency [9]: inactive
Potency [10]: inactive

O=C(c1cccs1)c1nonc1C(=O)c1cccs1
Potency [1]: inactive
Potency [2]: inactive
Potency [6]: inactive

Fc1cnc(-c2ccccc2C(F)F)nc1NCC1CCN(c2cnccn2)CC1
Potency [1]: inactive
Potency [2]: inactive
Potency [6]: inactive

N[C@@H](Cc1ccc(OS(=O)(=O)c2cccnc2)cc1)C(=O)N1CCN(c2ccccc2)CC1
Potency [1]: 5.65 µM (active)
Potency [2]: inactive
Potency [6]: inactive
Potency [4]: 10.1 µM (active)

NC(=O)C1CCN(c2nc(-c3ccccc3[N+](=O)[O-])cs2)CC1
Potency [1]: 12.7 µM (active)
Potency [2]: inactive
Potency [6]: inactive
Potency [4]: 5.04 µM (active)

Cc1cc(NC(=O)c2ccc(NC(=O)Cc3ccc(Cl)c(Cl)c3)cc2)no1
Potency [1]: inactive
Potency [2]: inactive
Potency [6]: inactive

COc1ccc(S(=O)(=O)N2CCN(S(=O)(=O)c3ccc4c(c3)OCCO4)CC2)cc1
Potency [1]: inactive
Potency [2]: inactive
Potency [6]: inactive

O=C(OCC#CCSc1nnc(-c2cccc3ccccc23)o1)c1ccc(Br)cc1
Potency [1]: inactive
Potency [2]: inactive
Potency [6]: inactive
Potency [4]: inactive
